Compound activity from PubChem BioAssay.
SKKanGAS inh: S. pyogenes SKKanGAS growth inhibitors in kanamycin, primary screen, streptokinase expression inhibitor project, SKKanGAS strain, BacTiter-Glo luminescence; 6 h; inhibition, % at 7.5 µM; 300,000 compounds, 1.3% hits; AID 1662, 2009;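 active = mean replicate score, as percent of positive control median, at least 50; inconclusive = mean below 50 but one replicate at or above 50; inactive = mean and every replicate below 50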;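 note: strain carries kanamycin resistance gene driven by streptokinase promoter and grows in 40 µg/ml kanamycin; loss of luminescence reflects streptokinase promoter inhibition or plain growth inhibition; 0% = median of DMSO wells and 100% = positive control at its reference dose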
NALP3 yeast inh: NALP3 inflammasome inhibitors in reconstituted yeast, primary screen, luminescence, uHTS. inhibition, % at 10 µM. 330,000 compounds, 0.39% hits. Yeast reconstituted NLRP3/ASC/caspase-1, beta-gal luminescence, 24 h. AID 2825, 2010;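 active = inhibition of 50% or more; inactive = inhibition below 50%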;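 note: plate controls were induced DMSO wells for no effect and uninduced yeast grown without galactose for full effect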
NALP1 yeast inh: NALP1 inflammasome inhibitors in reconstituted yeast, colorimetric, S. cerevisiae, triplicate retest. S. cerevisiae NALP1/ASC/caspase-1 growth, X-gal OD620, 72 h. inhibition, % at 10 µM. 280,000 compounds, 0.61% hits. AID 2071, 2009; in the data active = inhibition mostly above about 24%, no sharp cut-off; inactive = mostly below about 32%
tim23-1 inh: growth inhibitors of tim23-1 mutant yeast, primary screen, luminescence, uHTS; S. cerevisiae tim23-1 growth, BacTiter-Glo luminescence, 24 h; inhibition, % at 20 µM; 330,000 compounds, 1.3% hits; AID 463212, 2010;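 active = growth inhibition of the mutant yeast at or above 50%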;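 note: temperature-sensitive mutant grown at 25 °C; plate controls were DMSO-treated mutant yeast for no effect and medium wells lacking yeast for full effect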
tim10-1 inh: growth inhibitors of tim10-1 mutant yeast, primary screen, luminescence, uHTS; S. cerevisiae tim10-1 ts strain growth, BacTiter-Glo, 24 h; inhibition, % at 20 µM; 330,000 compounds, 2.2% hits;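 active = inhibition of at least 40%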;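 note: mutant grown at 25 °C; 0% = DMSO wells with yeast and 100% = wells holding no yeast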
TIM10 inh: growth inhibitors of isogenic TIM10 control yeast, primary screen, counter-screen for tim10-1 yeast inhibitor project, luminescence, uHTS | S. cerevisiae TIM10 strain growth, BacTiter-Glo luminescence, 24 h | 330,000 compounds, 1.4% hits | inhibition, % at 10 µM;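 active = inhibition of 40% or more at the single tested concentration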;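 note: wild-type TIM10 isogenic control strain grown at permissive 25 °C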
tim10-1 conf: growth inhibitors of tim10-1 mutant yeast, confirmation, single concentration, luminescence, S. cerevisiae | shares compounds with tim10-1 inh | inhibition, % at 20 µM | S. cerevisiae tim10-1 ts strain growth, BacTiter-Glo, 24 h | 7,400 compounds, 56% hits | AID 463213, 2010;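 active = inhibition of yeast growth at or above a set limit in either of two repeat tests at 20 µM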;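 note: tim10-1 mutant grown at permissive 25 °C to find synthetic lethal compounds; 0% = DMSO yeast wells and 100% = medium wells without yeast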
Starred values were filed as active, the others as inactive; ? = inconclusive; . = no result shown. Only some compounds are listed: those with a hit (about 4.9% of all), similar ones and a draw of the others.

SMILES	SKKanGAS inh	NALP3 yeast inh	NALP1 yeast inh	tim23-1 inh	tim10-1 inh	TIM10 inh	tim10-1 conf
CCOc1ccccc1N1C(=O)CC(Sc2n[nH]c(-c3ccccc3)n2)C1=O (stereo not given)	-4	22	37	13	53*	32	53*
CSc1ccccc1NC(=O)C1CC(c2c(F)cccc2Cl)=NO1 (stereo not given)	8	33	.	47	46*	33	56*
CCOC(=O)/C(=C\c1ccc([N+](=O)[O-])o1)NC(=O)c1ccccc1	2	7	-6	44	47*	34	42*
C=CCc1cccc(CNc2ccc(Br)cc2)c1O	24	20	6	37	43*	35	64*
O=C(Cn1cc([N+](=O)[O-])ccc1=O)NCC1COc2ccccc2O1 (stereo not given)	.	14	.	-13	-16	5	.
O=C(CCN1C(=O)S/C(=C\c2ccccc2)C1=O)N1CCCCC1	14	9	-7	38	44*	8	39*
CCOC(=O)c1ccc(N=c2scc(C)n2CC)cc1	-11	21	10	33	43*	10	22
CC(C)c1ccc(NS(=O)(=O)c2ccc(-n3cccn3)cc2)cc1	-1	-2	11	30	45*	11	8
Cc1nnc(-c2ccccc2)c(=O)n1/N=C/c1c(O)ccc2ccccc12	70*	-1	8	32	49*	37	19
O=[N+]([O-])c1cccc(/C=C/c2ccccn2)c1	2	24	1	13	16	13	.
CCn1c(=O)c(CCC(=O)NCC2CCCO2)c(C)c2c(C)nn(-c3ccc(C)cc3)c21 (stereo not given)	-16	18	0	10	41*	3	-7
O=C(Nc1nc2ccc(Cl)cc2s1)c1ccco1	-3	20	-7	34	40*	39	30
COc1cc(/C=N/NC(=O)CSc2cc(C)c(Br)cc2C)ccc1O	24	-2	6	42	26	23	.
CC(OC(=O)Cc1c(F)cccc1Cl)C(=O)NC1CCCCC1C (stereo not given)	.	20	.	22	-2	7	.
COc1ccc(/C=C/C(=O)O/N=C(\N)c2cccnc2)cc1OC	-5	12	.	13	6	-8	.
O=C(O)CC1(c2ccc(F)cc2)C2CC3CC(C2)CC1C3 (stereo not given)	15	-10	-13	21	26	1	.
CCOC(=O)c1sc(Nc2cccc(C)c2C)nc1C	5	8	-4	27	43*	32	32*
Cc1c(-c2ccccc2)sc(Br)c1C(=O)N1CCOCC1	4	11	1	41	48*	14	23
COc1ccc(NC(=S)c2ccc3ccccc3n2)cc1	14	37	-15	40	56*	16	10
CCOc1ccc(-c2n[nH]c(C)c2Oc2ccc(OC)cc2)c(O)c1	12	-4	1	41	44*	34	47*
CCn1cc(Br)c(C(=O)Nc2ccc(OC)cc2)n1	4	16	11	-7	-4	5	.
Cc1occc1C(=O)Nc1sc2c(c1C(N)=O)CCCCC2	3	3	15	28	48*	39	23
O=C(COC(=O)c1cccc([N+](=O)[O-])c1)c1ccc2c(c1)OCO2	-5	8	.	41	21	10	.
COC(=O)COc1ccc(S(=O)(=O)N2CCN(c3ccccc3F)CC2)cc1C	-6	0	33	24	41*	8	31*
Cn1c(N/N=C/c2cc3ccccc3nc2Cl)nc2ccccc21	6	30	21	30	42*	21	33*
SMILES	SKKanGAS inh	NALP3 yeast inh	NALP1 yeast inh	tim23-1 inh	tim10-1 inh	TIM10 inh	tim10-1 conf
O=C(CSCC(=O)Nc1ccccc1)N/N=C/c1c(O)ccc2ccccc12	13	16	-14	-13	42*	38	16
COc1ccc(C(=O)Nc2ccc3c4c(cccc24)CC3)cc1	-14	30	29	48	44*	23	30*
COc1ccc(NC(=O)CNc2cc(C)ccc2C)cc1S(=O)(=O)N1CCOCC1	.	10	.	0	-13	5	.
COc1ccc(S(=O)(=O)N2CCOC23CCN(S(=O)(=O)c2ccc(F)cc2)CC3)cc1	-7	24	.	45	47*	19	31
CO/N=C/CC(=O)c1cnc(-c2ccc(Cl)cc2)s1	6	24	5	28	41*	4	24
COc1cc(CCC(=O)NCCc2ccc(F)cc2)cc(OC)c1OC	1	11	11	1	14	4	.
O=C1CN(C(=O)/C=C/c2ccc(Cl)cc2)c2ccccc2N1	1	14	25	39	-1	18	.
CCOC(=O)c1ccc(S(=O)(=O)Nc2cc(C(C)(C)C)no2)cc1	4	-14	-2	24	41*	10	15
CCCn1c(=O)c(C(=O)NCCc2ccccc2)c(O)c2ccccc21	9	11	11	40	-3	3	.
CC(C(=O)Nc1ccccc1F)N1CCN(C)CC1 (stereo not given)	6	15	-2	-2	-3	12	.
CCOC(=O)Cc1csc(NC(=S)NC(=O)c2ccc(C)cc2)n1	-12	-12	21	-6	17	24	.
CC(=O)N1CCCN(C(=O)c2ccc3nc(Cc4cccc(Cl)c4)oc3c2)CC1	-1	10	11	-4	3	6	.
COc1cc(C(c2c(C)[nH][nH]c2=O)c2c(C)[nH][nH]c2=O)ccc1OCc1ccc([N+](=O)[O-])cc1	-18	12	5	21	57*	26	51*
COc1cc2nc(CN3CCN(S(=O)(=O)c4cc(C)ccc4C)CC3)[nH]c(=O)c2cc1OC	.	13	.	11	17	-3	.
O=C(N=Nc1c(O)[nH]c2ccc(Br)cc12)c1cc(-c2cccs2)nc2ccccc12	27	.	8	.	.	.	.
CCCCCCSc1cccc(-c2nc3ccc(C)cn3c2NC2CCCCC2)c1	34	-11	.	3	1	14	.
Oc1ccc(Cl)cc1CNc1ccccn1	-4	15	21	4	1	0	.
